From PMC11062922 (Nature Chemical Biology, 2023)
Read-outs that look alike come from different tables or passages of the source.

Assays:
Design in all cases: species or system human, MV4-11 + K-562 + COLO205 + SK-N-BE2 + OVCAR-8
DDR1 = details: read-out: apparent Kd, n = 1
DDR2 = details: read-out: apparent Kd, n = 1
FLT3 = details: read-out: apparent Kd; compound concentrations:100 nM and 1000 nM (sheet 'Samples'); n = 1
MAP2K1 = details: read-out: apparent Kd; compound concentrations:100 nM and 1000 nM (sheet 'Samples'); n = 1
NQO1 = details: read-out: apparent Kd; compound concentrations:100 nM and 1000 nM (sheet 'Samples'); n = 1
PIK3C3 = details: read-out: apparent Kd; compound concentrations:100 nM and 1000 nM (sheet 'Samples'); n = 1
PIK3CD = details: read-out: apparent Kd; compound concentrations:100 nM and 1000 nM (sheet 'Samples'); n = 1
RIOK2 = details: read-out: apparent Kd; compound concentrations:100 nM and 1000 nM (sheet 'Samples'); n = 1
SMC4 = details: read-out: apparent Kd; compound concentrations:100 nM and 1000 nM (sheet 'Samples'); n = 1
CSNK1D = details: read-out: apparent Kd; compound concentrations:100 nM and 1000 nM (sheet 'Samples'); n = 1
CSNK1E = details: read-out: apparent Kd; compound concentrations:100 nM and 1000 nM (sheet 'Samples'); n = 1
MAPK14 = details: read-out: apparent Kd; compound concentrations: 100 nM and 1000 nM (sheet 'Samples'), CATDS: 0.14248163391639501; n = 1
MAPKAPK2 = details: read-out: apparent Kd; compound concentrations:100 nM and 1000 nM (sheet 'Samples'); n = 1
PKN3 = details: read-out: apparent Kd; compound concentrations:100 nM and 1000 nM (sheet 'Samples'); n = 1
CSNK1G1 = details: read-out: apparent Kd; compound concentrations: 100 nM and 1000 nM (sheet 'Samples'), CATDS: 0.44433796545528997; n = 1
PKM = details: read-out: apparent Kd; compound concentrations: 100 nM and 1000 nM (sheet 'Samples'), CATDS: 0.57160468415719301; n = 1
CSNK2A2 = details: read-out: apparent Kd, compound concentrations: 100 nM and 1000 nM (sheet 'Samples'), n = 1
DJA1 = tested on: T1, DJA1; details: read-out: apparent Kd; compound concentrations: 100 nM and 1000 nM (sheet 'Samples'), CATDS: 0.455945316982168; n = 1
T1 construct: gene DNAJA1

FLT4 = details: read-out: apparent Kd; compound concentrations: 100 nM and 1000 nM (sheet 'Samples'), CATDS: 0.41854797783311298; n = 1
NQO2 = details: read-out: apparent Kd; compound concentrations: 100 nM and 1000 nM (sheet 'Samples'), CATDS: 0.17633941136765999; n = 1
CSNK2A1;CSNK2A3 = details: read-out: apparent Kd, compound concentrations: 100 nM and 1000 nM (sheet 'Samples'), n = 1
GAK = details: read-out: apparent Kd; compound concentrations: 100 nM and 1000 nM (sheet 'Samples'), CATDS: 0.30476726939930399; n = 1
MAPK9 = details: read-out: apparent Kd; compound concentrations: 100 nM and 1000 nM (sheet 'Samples'), CATDS: 0.27430209396639399; n = 1
TTK = details: read-out: apparent Kd; compound concentrations: 100 nM and 1000 nM (sheet 'Samples'), CATDS: 0.21902937280851401; n = 1
DYNC1LI1 = details: read-out: apparent Kd; compound concentrations:100 nM and 1000 nM (sheet 'Samples'); n = 1
RET = details: read-out: apparent Kd; compound concentrations:100 nM and 1000 nM (sheet 'Samples'); n = 1
PIK3CA = details: read-out: apparent Kd; compound concentrations:100 nM and 1000 nM (sheet 'Samples'); n = 1
ZAK = details: read-out: apparent Kd; compound concentrations:100 nM and 1000 nM (sheet 'Samples'); n = 1
[1] = compound concentrations:100 nM and 1000 nM (sheet 'Samples')

COC(=O)Nc1nc2ccc(Oc3ccc(CC(=O)Nc4cc(C(F)(F)F)ccc4F)cc3)cc2[nH]1 [GW680903X]
potency estimated from few doses (DDR1; [1]): 257 nM | potency estimated from few doses (DDR2; [1]): 404 nM | potency estimated from few doses (FLT3): 713 nM | potency estimated from few doses (MAP2K1): 2320 nM | potency estimated from few doses (NQO1): 2020 nM | potency estimated from few doses (PIK3C3): 1510 nM | potency estimated from few doses (PIK3CD): 104 nM | potency estimated from few doses (RIOK2): 1760 nM | potency estimated from few doses (SMC4): 1910 nM

COC(=O)Nc1nc2cc(Oc3ccc(NC(=O)Nc4ccccc4)cc3)ccc2[nH]1.Cl [GW694590A]
potency estimated from few doses (DDR1; compound concentrations: 100 nM and 1000 nM (sheet 'Samples'), CATDS: 0.58971878257752297): 426 nM | potency estimated from few doses (DDR2; compound concentrations: 100 nM and 1000 nM (sheet 'Samples'), CATDS: 0.43397569756313797): 799 nM

Cc1cccc2c(-c3ccncc3)c(-c3ccc(F)cc3)nn12.Cl [GW461487A]
potency estimated from few doses (CSNK1D): 605 nM | potency estimated from few doses (CSNK1E): 879 nM | potency estimated from few doses (MAPK14): 940 nM | potency estimated from few doses (MAPKAPK2): 565 nM | potency estimated from few doses (PIK3CD): 152 nM | potency estimated from few doses (PKN3): 1420 nM

COc1cccc(NC(=O)Nc2ccc(C)c(-c3ccc(C(=O)Nc4ccncc4)cc3)c2)c1 [GSK1398474A]
potency estimated from few doses (CSNK1G1): 1890 nM | potency estimated from few doses (PKM): 1140 nM

CCS(=O)(=O)c1ccc(OC)c(Nc2ncc(-c3ccc(F)cc3)o2)c1.Cl [GW591947A]
potency estimated from few doses (CSNK2A2; CATDS: 0.17401411869460601): 1860 nM | potency estimated from few doses (DJA1): 131 nM | potency estimated from few doses (FLT4): 152 nM | potency estimated from few doses (NQO2): 1750 nM

CNc1nc(Nc2ccc(C(=O)N3CCOCC3)cc2OC)ncc1Cl [HG-10-102-01]
potency estimated from few doses (CSNK2A1;CSNK2A3; CATDS: 0.22184782024324001): 2220 nM | potency estimated from few doses (GAK): 1180 nM | potency estimated from few doses (MAPK9): 1430 nM | potency estimated from few doses (TTK): 2290 nM

COC(=O)Nc1nc2cc(Oc3ccc(NC(=O)Nc4cc(C(F)(F)F)ccc4F)cn3)ccc2[nH]1.COC(=O)Nc1nc2cc(Oc3ccc(NC(=O)Nc4cc(C(F)(F)F)ccc4F)cn3)ccc2[nH]1.Cl.Cl [GW681170A]
potency estimated from few doses (DDR1; [1]): 278 nM | potency estimated from few doses (DDR2; [1]): 1460 nM | potency estimated from few doses (DYNC1LI1): 1830 nM | potency estimated from few doses (FLT3): 1240 nM | potency estimated from few doses (RET): 461 nM

Cc1cn(-c2cc(NC(=O)c3ccc4c(c3)CN(c3cncnc3)C[C@@H]4C)cc(C(F)(F)F)c2)cn1 [D2202-1]
potency estimated from few doses (DDR1; [1]): 494 nM | potency estimated from few doses (DDR2; [1]): 915 nM

CC(=O)c1c(C)c2cnc(Nc3ccn(C)n3)nc2n(C2CCCC2)c1=O [PFE-PKIS_44]
potency estimated from few doses (CSNK2A1;CSNK2A3; CATDS: 0.47499416496698399): 2260 nM | potency estimated from few doses (CSNK2A2; CATDS: 0.52778498170906496): 1830 nM

COC(=O)Nc1nc2cc(Oc3ccc(NC(=O)Nc4cccc(SC)c4)cc3)ccc2[nH]1.Cl [GW697999A]
potency estimated from few doses (DDR1; [1]): 194 nM | potency estimated from few doses (DDR2; [1]): 618 nM | potency estimated from few doses (FLT3): 332 nM | potency estimated from few doses (PIK3CA): 205 nM | potency estimated from few doses (PIK3CD): 92.1 nM | potency estimated from few doses (SMC4): 2010 nM | potency estimated from few doses (ZAK): 1910 nM
